Experimental data: PubChem BioAssay (NCI)
Where “and” joins values, the source holds several entries; their conditions need not be identical. Equal entries are not always repeated. About 83,000 compounds went through this panel and 20% of them were active in at least one assay; those are over-represented in the sample as a whole.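 Growth was measured after 48 h exposure to one concentration of compound in 96-well plates. Values under 10 count as active.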 Calls of active or inactive are those of the source.

What was measured:
Experiment in all cases: NCI-60 one-dose screen, 48 h (100 = growth as untreated, 0 = no growth, -100 = all killed)
T-47D breast = test system: T-47D breast
BT-549 breast = test system: BT-549 breast
MDA-MB-435 melanoma = test system: MDA-MB-435 melanoma
SW-620 colon = test system: SW-620 colon
MCF7 breast = test system: MCF7 breast
HCT-116 colon = test system: HCT-116 colon
HCC-2998 colon = test system: HCC-2998 colon
KM12 colon = test system: KM12 colon

Measured: growth

O=C(Nc1c(Cl)cccc1Cl)Oc1cccc2cccnc12
active: T-47D breast; 100 µM 7.28% | MCF7 breast; 10 µM 3.58% | MCF7 breast; 100 µM -1.84% | HCT-116 colon; 100 µM 8.1% | KM12 colon; 100 µM 5.56%
inactive: T-47D breast; 10 µM 30.2% | BT-549 breast; 10 µM 78.5% | BT-549 breast; 100 µM 23.5% | MDA-MB-435 melanoma; 10 µM 53.6% | MDA-MB-435 melanoma; 100 µM 23.8% | SW-620 colon; 10 µM 26.8% | SW-620 colon; 100 µM 23.5% | HCT-116 colon; 10 µM 14.3% | HCC-2998 colon; 10 µM 93.4% | HCC-2998 colon; 100 µM 42.2% | KM12 colon; 10 µM 47%

N#CSCc1ccc(CSC#N)c(Cl)c1
inactive: T-47D breast; 10 µM unless noted 68.4% | BT-549 breast; 10 µM unless noted 56.5% | MDA-MB-435 melanoma; 10 µM unless noted 40.6% | SW-620 colon; 10 µM unless noted 25.4% | MCF7 breast; 10 µM 22.7% | HCT-116 colon; 10 µM unless noted 43.6% | HCC-2998 colon; 10 µM unless noted 102% | KM12 colon; 10 µM unless noted 69.3%

Cc1ccc(NS(=O)(=O)c2ccc(C)cc2)cc1
inactive: T-47D breast; 10 µM unless noted 94.1% and 83.7% | BT-549 breast; 10 µM unless noted 117% and 105% | MDA-MB-435 melanoma; 10 µM unless noted 108% and 109% | SW-620 colon; 10 µM unless noted 104% and 107% | MCF7 breast; 10 µM 88% and 91.2% | HCT-116 colon; 10 µM unless noted 102% and 98.1% | HCC-2998 colon; 10 µM unless noted 97.7% and 97.8% | KM12 colon; 10 µM unless noted 91.2% and 89.2%

CN=C(N)N/N=C(\C)c1ccc2c(c1)Cc1cc(/C(C)=N/NC(N)=NC)ccc1-2
active: T-47D breast; 10 µM unless noted -26% | MDA-MB-435 melanoma; 10 µM unless noted -59.7% | SW-620 colon; 10 µM unless noted -14.8% | MCF7 breast; 10 µM -38.3% | HCT-116 colon; 10 µM unless noted -23.5% | HCC-2998 colon; 10 µM unless noted -78.7% | KM12 colon; 10 µM unless noted -20.3%
inactive: BT-549 breast; 10 µM unless noted 49.6%

Nc1nc(N)c2nc(CNc3ccc(C(=O)NC(CCC(=O)O)C(=O)O)cc3)cnc2n1 (centres undefined)
inactive: T-47D breast; 10 µM unless noted 58% and 55.5% | BT-549 breast; 10 µM unless noted 45.3% and 45.4% | MDA-MB-435 melanoma; 10 µM unless noted 35.8% and 24.4% | SW-620 colon; 10 µM unless noted 27.6% and 55.3% | MCF7 breast; 10 µM 18% and 16.3% | HCT-116 colon; 10 µM unless noted 21.2% and 10.3% | KM12 colon; 10 µM unless noted 38.7% and 30.8%
16.6% (inactive) and 3.42% (active): HCC-2998 colon; 10 µM unless noted

O=C(O)c1c(Cl)c(Cl)c(Cl)c(Cl)c1-c1c2cc(I)c(=O)c(I)c-2oc2c(I)c(O)c(I)cc12
inactive: T-47D breast; 10 µM 110% and 85.9% and 95.8% | BT-549 breast; 10 µM 108% and 117% and 43.5% | MDA-MB-435 melanoma; 10 µM 104% and 113% and 110% | MDA-MB-435 melanoma; 100 µM 69% | SW-620 colon; 10 µM 107% and 140% and 109% | SW-620 colon; 100 µM 13.7% | MCF7 breast; 10 µM 101% and 98.9% and 81.2% | HCT-116 colon; 10 µM 106% and 103% and 114% | HCC-2998 colon; 10 µM 110% and 106% and 113% | KM12 colon; 10 µM 102% and 99.9% and 104% | KM12 colon; 100 µM 67.9%
active: T-47D breast; 100 µM -47.8% | BT-549 breast; 100 µM -47.5% | MCF7 breast; 100 µM -38.3% | HCT-116 colon; 100 µM 0.594% | HCC-2998 colon; 100 µM -7.72%

COC(=O)[C@@]12OC[C@]34[C@H]([C@@H](O)[C@@H]1O)[C@@]1(C)[C@H](O)C(=O)C=C(C)[C@@H]1C[C@H]3OC(=O)C(OC(C)=O)[C@@H]24 (some centres undefined)
active: T-47D breast; 10 µM unless noted -20.5% | BT-549 breast; 10 µM unless noted -53.1% | MDA-MB-435 melanoma; 10 µM unless noted -81.2% | SW-620 colon; 10 µM unless noted -38.2% | MCF7 breast; 10 µM -19.2% | HCT-116 colon; 10 µM unless noted -54.1% | HCC-2998 colon; 10 µM unless noted -75.8% | KM12 colon; 10 µM unless noted -57.8%

N#CC1C(=O)SC2c3ccccc3C(=O)c3ccccc3C12 (centres undefined)
inactive: T-47D breast; 10 µM unless noted 89% | BT-549 breast; 10 µM unless noted 101% | MDA-MB-435 melanoma; 10 µM unless noted 107% | SW-620 colon; 10 µM unless noted 101% | MCF7 breast; 10 µM 98.9% | HCT-116 colon; 10 µM unless noted 102% | HCC-2998 colon; 10 µM unless noted 102% | KM12 colon; 10 µM unless noted 96.6%

COC(=O)c1nc(=S)[nH]c(C(=O)OC)c1C(=O)c1ccc2ccccc2c1
inactive: T-47D breast; 10 µM unless noted 86.5% | BT-549 breast; 10 µM unless noted 131% | MDA-MB-435 melanoma; 10 µM unless noted 104% | SW-620 colon; 10 µM unless noted 101% | MCF7 breast; 10 µM 94.4% | HCT-116 colon; 10 µM unless noted 107% | HCC-2998 colon; 10 µM unless noted 113% | KM12 colon; 10 µM unless noted 107%

CCOC(=O)c1c(C)[nH]c(CO)c1C
inactive: T-47D breast; 10 µM unless noted 93.5% | BT-549 breast; 10 µM unless noted 109% | MDA-MB-435 melanoma; 10 µM unless noted 111% | SW-620 colon; 10 µM unless noted 109% | MCF7 breast; 10 µM 91.6% | HCT-116 colon; 10 µM unless noted 100% | HCC-2998 colon; 10 µM unless noted 109% | KM12 colon; 10 µM unless noted 94.2%

COc1cc(NS(C)(=O)=O)ccc1Nc1c2ccccc2nc2ccccc12
active: MCF7 breast; 250 µM -69.8% and -100% | HCC-2998 colon; 10 µM unless noted -44.3% [2.5 µM]
inactive: T-47D breast; 10 µM unless noted 23.1% [2.5 µM] | BT-549 breast; 10 µM unless noted 20.2% [2.5 µM] | MDA-MB-435 melanoma; 10 µM unless noted 64.1% [2.5 µM] | SW-620 colon; 10 µM unless noted 41.5% [2.5 µM] | MCF7 breast; 2.5 µM 32.5% | MCF7 breast; 10 µM 22.5% [middle of 4 runs] | HCT-116 colon; 10 µM unless noted 31% [2.5 µM] | KM12 colon; 10 µM unless noted 48.6% [2.5 µM]

CCN(CC)CCOc1ccc(-c2nc3cc(Cl)ccc3s2)cc1
active: MDA-MB-435 melanoma; 10 µM unless noted -51.1% | SW-620 colon; 10 µM unless noted -52.9% | MCF7 breast; 10 µM 9.23% | HCT-116 colon; 10 µM unless noted -69.3% | HCC-2998 colon; 10 µM unless noted -97.2% | KM12 colon; 10 µM unless noted -99.2%
inactive: T-47D breast; 10 µM unless noted 22% | BT-549 breast; 10 µM unless noted 68%
